TIM10 inh: inhibits growth of TIM10 yeast strain. S. cerevisiae TIM10 strain growth, BacTiter-Glo luminescence, 24 h. 330,000 tested, 1.4% active. inhibition, % at 10 µM;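 active = inhibition of 40% or more at the single tested concentration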;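 also: wild-type TIM10 isogenic control strain grown at permissive 25 °C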
tim23-1 inh: inhibits growth of tim23-1 mutant yeast; S. cerevisiae tim23-1 growth, BacTiter-Glo luminescence, 24 h; inhibition, % at 20 µM; 330,000 tested, 1.3% active; AID 463212;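 active = growth inhibition of the mutant yeast at or above 50%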;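 also: temperature-sensitive mutant grown at 25 °C; plate controls were DMSO-treated mutant yeast for no effect and medium wells lacking yeast for full effect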
V-ATPase pHluor: regulators of yeast V-ATPase proton transport; 350,000 tested, 0.37% active; response, % at 10 µM; S. cerevisiae, pHLuorin cytosolic pH fluorescence; in the data active = response mostly above about 7.3%, no sharp cut-off; inactive = mostly below about 5.4%; also: actives read high
NALP1 yeast inh: inhibitors of NALP1 inflammasome in yeast. inhibition, % at 10 µM. 280,000 tested, 0.61% active. S. cerevisiae NALP1/ASC/caspase-1 growth, X-gal OD620, 72 h; in the data active = inhibition mostly above about 24%, no sharp cut-off; inactive = mostly below about 32%
tim10-1 inh: growth inhibitors of tim10-1 mutant yeast | S. cerevisiae tim10-1 ts strain growth, BacTiter-Glo, 24 h | 330,000 tested, 2.2% active | inhibition, % at 20 µM;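 active = inhibition of at least 40%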;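 also: mutant grown at 25 °C; 0% = DMSO wells with yeast and 100% = wells holding no yeast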
NALP3 yeast inh: NALP3 inhibition in yeast | AID 2825 | 330,000 tested, 0.39% active | inhibition, % at 10 µM | Yeast reconstituted NLRP3/ASC/caspase-1, beta-gal luminescence, 24 h;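 active = inhibition of 50% or more; inactive = inhibition below 50%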;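 also: plate controls were induced DMSO wells for no effect and uninduced yeast grown without galactose for full effect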
tim10-1 conf: confirmation of tim10-1 mutant yeast growth inhibitors; shares compounds with tim10-1 inh; S. cerevisiae tim10-1 ts strain growth, BacTiter-Glo, 24 h; inhibition, % at 20 µM; 7,400 tested, 56% active; AID 463213;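 active = inhibition of yeast growth at or above a set limit in either of two repeat tests at 20 µM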;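 also: tim10-1 mutant grown at permissive 25 °C to find synthetic lethal compounds; 0% = DMSO yeast wells and 100% = medium wells without yeast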
An asterisk follows results filed as active. Rows were chosen to be rich in hits. Some 4.2% of all compounds tested hit in one or more screens of this group.

Results for CCOC(=O)C1CCCN(C(=S)NC2CCCC2)C1 (centres undefined) ?
TIM10 inh: 12; tim23-1 inh: -7; V-ATPase pHluor: 1; NALP1 yeast inh: -2; tim10-1 inh: 14; NALP3 yeast inh: 7

How did CCc1ccc(Nc2n[n+](-c3ccccc3)c(/C=C/c3ccccc3)s2)cc1 do in these assays?
TIM10 inh: 1; tim23-1 inh: -15; NALP1 yeast inh: -13; tim10-1 inh: 43*; NALP3 yeast inh: 15; tim10-1 conf: 15

What do the screens show for `Cc1ccc(C(=O)COC(=O)C2CC(=O)N(c3nc(-c4ccccc4)cs3)C2)cc1` (centres undefined)?
TIM10 inh: 31; tim23-1 inh: 11; V-ATPase pHluor: 0; NALP1 yeast inh: -11; tim10-1 inh: 40*; NALP3 yeast inh: 15; tim10-1 conf: 29

How did Cc1ccc(C[n+]2ccccc2)cc1 do in these assays?
TIM10 inh: 0; tim23-1 inh: -1; V-ATPase pHluor: 3; tim10-1 inh: -16; NALP3 yeast inh: 1

Results for Cc1cc(C)nc(N/N=C/c2ccc(Cl)cc2)n1 ?
TIM10 inh: 11; tim23-1 inh: -19; V-ATPase pHluor: 3; NALP1 yeast inh: -2; tim10-1 inh: -5; NALP3 yeast inh: 8

Results for CCOCCCNC(=S)N1CCN(c2nc(-c3ccccc3)cs2)CC1 ?
TIM10 inh: 8; tim23-1 inh: 34; V-ATPase pHluor: -1; NALP1 yeast inh: 8; tim10-1 inh: 19; NALP3 yeast inh: 28

Results for CC(=C/c1ccccc1)/C=N/n1c(-c2ccncc2)n[nH]c1=S ?
TIM10 inh: 40; tim23-1 inh: 45; V-ATPase pHluor: 2; NALP1 yeast inh: -38; tim10-1 inh: 40*; NALP3 yeast inh: 21; tim10-1 conf: 38*

What do the screens show for `c1ccc(-c2nc(NCc3cccnc3)c3ccccc3n2)cc1`?
TIM10 inh: 31; tim23-1 inh: 16; V-ATPase pHluor: 9; NALP1 yeast inh: 14; tim10-1 inh: 40; NALP3 yeast inh: 17

What do the screens show for `CCOC(=O)C1=C(CCl)NC(=O)NC1c1ccc2c(c1)OCO2` (centres undefined)?
TIM10 inh: -6; tim23-1 inh: 3; V-ATPase pHluor: 3; NALP1 yeast inh: -3; tim10-1 inh: -2; NALP3 yeast inh: 9

What do the screens show for `COc1cc(C(=O)Nc2ccc(Nc3ccccc3)cc2)cc(OC)c1OC`?
TIM10 inh: 25; tim23-1 inh: 42; V-ATPase pHluor: 0; NALP1 yeast inh: 0; tim10-1 inh: 43*; NALP3 yeast inh: 12; tim10-1 conf: 42*

What do the screens show for `CCOC(=O)N1CCN(C(=O)c2c[nH]c3ccc(S(=O)(=O)N(C)c4ccc(OCC)cc4)cc3c2=O)CC1`?
TIM10 inh: 4; tim23-1 inh: 2; V-ATPase pHluor: 0; NALP1 yeast inh: -6; tim10-1 inh: 5; NALP3 yeast inh: 28

Results for O=C1c2cccc3c(N4CCCCC4)ccc(c23)C(=O)N1CCO ?
TIM10 inh: 28; tim23-1 inh: 41; V-ATPase pHluor: -3; NALP1 yeast inh: 5; tim10-1 inh: 46*; NALP3 yeast inh: -4; tim10-1 conf: 29

What do the screens show for `O=C(NC1CCN(CCc2c[nH]c3ccccc23)CC1)c1ccccc1`?
TIM10 inh: 12; tim23-1 inh: 21; V-ATPase pHluor: 1; NALP1 yeast inh: 3; tim10-1 inh: 43*; NALP3 yeast inh: 9; tim10-1 conf: 20

What do the screens show for `CN(C(=O)COC(=O)/C=C/c1ccc(Cl)c(Cl)c1)c1c(N)n(Cc2ccccc2)c(=O)[nH]c1=O`?
TIM10 inh: 14; tim23-1 inh: 0; V-ATPase pHluor: 0; tim10-1 inh: -4; NALP3 yeast inh: 2

Results for COc1ccc(S(=O)(=O)N(CC(=O)NCc2ccncc2)c2ccc(C)cc2)cc1OC ?
TIM10 inh: 5; tim23-1 inh: 12; V-ATPase pHluor: 0; NALP1 yeast inh: 5; tim10-1 inh: 6; NALP3 yeast inh: 5

What do the screens show for `CCN(c1ccccc1)c1nc(Cl)nc2c1cnn2C`?
V-ATPase pHluor: -1

How did CN(CCCS(=O)(=O)[O-])c1ccc(/C=C/c2ccc3ccccc3[n+]2C)cc1 do in these assays?
TIM10 inh: 8; tim23-1 inh: 39; V-ATPase pHluor: 2; NALP1 yeast inh: 14; tim10-1 inh: 43*; NALP3 yeast inh: 2; tim10-1 conf: 5

Results for CCCCc1nc2sc3c(=O)n(N)cnc3c2c2c1CCC2 ?
TIM10 inh: 3; tim23-1 inh: 1; V-ATPase pHluor: 0; NALP1 yeast inh: -27; tim10-1 inh: 15; NALP3 yeast inh: -1

Results for CCCCNC(=O)C(=O)Nc1cc2c3c(c1)CCC(=O)N3CCC2 ?
TIM10 inh: -31; tim23-1 inh: -16; V-ATPase pHluor: -1; NALP1 yeast inh: 22; tim10-1 inh: 43*; NALP3 yeast inh: 6; tim10-1 conf: -35

What do the screens show for `COc1ccc(OC)c(C2=NS(=O)(=O)N(C)C(C(=O)Nc3ccc(F)cc3F)=C2)c1`?
TIM10 inh: -4; tim23-1 inh: 26; V-ATPase pHluor: -3; NALP1 yeast inh: 2; tim10-1 inh: 42*; NALP3 yeast inh: 9; tim10-1 conf: 19

Results for C=CCOCCN(CC)CC ?
V-ATPase pHluor: 2; NALP1 yeast inh: 10

What do the screens show for `c1ccc2c(CN3CCOCC3)csc2c1`?
TIM10 inh: -2; tim23-1 inh: 7; V-ATPase pHluor: -4; NALP1 yeast inh: 34; tim10-1 inh: 6; NALP3 yeast inh: -5

How did CCCOC(=O)c1ccc(Oc2c(-c3ccc(O)cc3O)n[nH]c2C)cc1 do in these assays?
TIM10 inh: 21; tim23-1 inh: -111; V-ATPase pHluor: 2; NALP1 yeast inh: -5; tim10-1 inh: 55*; NALP3 yeast inh: 3; tim10-1 conf: 9

Results for O=C(Nc1ccc(CN2CCOCC2)cc1)c1ccc(-c2cc(Cl)ccc2Cl)o1 ?
TIM10 inh: 14; tim23-1 inh: 11; V-ATPase pHluor: -1; NALP1 yeast inh: 11; tim10-1 inh: 44*; NALP3 yeast inh: 23; tim10-1 conf: 29

How did Cc1cc2c(cc1C)C(c1ccccc1F)CC(=O)N2 (centres undefined) do in these assays?
TIM10 inh: 17; tim23-1 inh: 10; V-ATPase pHluor: 8; NALP1 yeast inh: 13; tim10-1 inh: 23; NALP3 yeast inh: 9

How did COc1ccc(S(=O)(=O)N2CCCOC2CNC(=O)C(=O)NCc2ccccc2C)cc1 (centres undefined) do in these assays?
V-ATPase pHluor: -1

How did CCC(=O)c1ccc2c(c1)OCCO2 do in these assays?
TIM10 inh: -18; tim23-1 inh: 16; V-ATPase pHluor: -1; NALP1 yeast inh: 11; tim10-1 inh: 1; NALP3 yeast inh: 21

What do the screens show for `Cn1cc(Br)c(C(=O)Nc2c(F)c(F)c(F)c(F)c2F)n1`?
TIM10 inh: 15; tim23-1 inh: 11; V-ATPase pHluor: 0; NALP1 yeast inh: 27; tim10-1 inh: 2; NALP3 yeast inh: -1
